Data from the supplement of paper PMC10849652.
The full data set covers some 7,900 targets. This sample favours those with a hit. About 0.6% of all pairs of compound and target were hits.

compound: C1=CC(=CC=C1C2=NC3=C(N2)C=C(C=C3)C(=O)N)OC4=CC=C(C=C4)Cl; test: log2 fold change, soluble protein after heating vs DMSO (PISA); higher = thermal stabilisation; K562 cells, 10 uM, 30 min; active = over 0.2 and 3.5 SD of the protein, either way, in both replicates (recomputed)
How it was run: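 K562 cells (2×10^6 cells/mL) were treated with 10 μM compound for 30 min, and aliquots were heated for 3 min over 48°C-58°C. Pooled aliquots were extracted in PBS with 0.5% NP-40 at 4°C, and the supernatant after 21,000xg for 90 min was measured by TMTpro 16plex LC-MS/MS with channel sums equalised. Reported thermal stability, relative to control samples and from duplicates, is a log2 fold change.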

UniProt Q9BUP3, sequence (Q9BUP3 whole entry, looked up): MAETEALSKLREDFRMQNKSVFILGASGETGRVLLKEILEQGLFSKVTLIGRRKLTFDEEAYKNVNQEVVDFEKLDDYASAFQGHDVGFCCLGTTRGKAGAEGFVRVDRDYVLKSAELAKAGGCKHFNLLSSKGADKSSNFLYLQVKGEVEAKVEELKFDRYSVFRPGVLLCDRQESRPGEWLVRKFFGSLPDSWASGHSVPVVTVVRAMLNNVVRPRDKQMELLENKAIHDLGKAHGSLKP
UniProt Q8N4A0, sequence (Q8N4A0 whole entry, looked up): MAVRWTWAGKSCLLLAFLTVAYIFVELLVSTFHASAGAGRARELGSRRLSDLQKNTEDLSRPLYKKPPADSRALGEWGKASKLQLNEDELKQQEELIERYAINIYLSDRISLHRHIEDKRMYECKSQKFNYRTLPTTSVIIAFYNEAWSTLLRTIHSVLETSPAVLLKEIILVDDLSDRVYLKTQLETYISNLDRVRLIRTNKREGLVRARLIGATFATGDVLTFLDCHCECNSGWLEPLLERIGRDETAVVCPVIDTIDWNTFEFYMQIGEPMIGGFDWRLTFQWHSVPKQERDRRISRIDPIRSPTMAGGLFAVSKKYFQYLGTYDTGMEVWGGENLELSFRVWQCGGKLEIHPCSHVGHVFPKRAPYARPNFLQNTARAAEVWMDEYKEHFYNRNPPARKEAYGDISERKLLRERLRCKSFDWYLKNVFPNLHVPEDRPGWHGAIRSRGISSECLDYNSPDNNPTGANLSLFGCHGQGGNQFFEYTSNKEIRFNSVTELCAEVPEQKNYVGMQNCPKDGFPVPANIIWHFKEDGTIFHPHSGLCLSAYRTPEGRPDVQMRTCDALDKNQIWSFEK
UniProt Q96JB3, sequence (Q96JB3 whole entry, looked up): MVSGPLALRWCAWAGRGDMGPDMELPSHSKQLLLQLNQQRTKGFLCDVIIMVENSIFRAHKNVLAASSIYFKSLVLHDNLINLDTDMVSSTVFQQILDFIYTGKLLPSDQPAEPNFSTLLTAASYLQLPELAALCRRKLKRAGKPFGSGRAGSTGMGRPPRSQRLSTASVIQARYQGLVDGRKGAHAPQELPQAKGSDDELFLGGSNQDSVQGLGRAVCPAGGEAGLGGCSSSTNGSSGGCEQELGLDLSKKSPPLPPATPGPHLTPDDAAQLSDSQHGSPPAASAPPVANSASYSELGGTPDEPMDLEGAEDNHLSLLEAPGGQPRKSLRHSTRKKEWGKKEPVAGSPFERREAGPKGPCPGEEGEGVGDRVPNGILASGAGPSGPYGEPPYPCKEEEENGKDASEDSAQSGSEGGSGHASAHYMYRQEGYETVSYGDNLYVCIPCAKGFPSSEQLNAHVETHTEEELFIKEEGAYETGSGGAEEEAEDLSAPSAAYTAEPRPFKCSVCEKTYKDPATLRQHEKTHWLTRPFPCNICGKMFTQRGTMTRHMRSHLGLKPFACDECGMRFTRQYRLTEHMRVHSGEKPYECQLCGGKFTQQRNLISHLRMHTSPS
UniProt Q6P3S6, sequence (Q6P3S6 whole entry, looked up): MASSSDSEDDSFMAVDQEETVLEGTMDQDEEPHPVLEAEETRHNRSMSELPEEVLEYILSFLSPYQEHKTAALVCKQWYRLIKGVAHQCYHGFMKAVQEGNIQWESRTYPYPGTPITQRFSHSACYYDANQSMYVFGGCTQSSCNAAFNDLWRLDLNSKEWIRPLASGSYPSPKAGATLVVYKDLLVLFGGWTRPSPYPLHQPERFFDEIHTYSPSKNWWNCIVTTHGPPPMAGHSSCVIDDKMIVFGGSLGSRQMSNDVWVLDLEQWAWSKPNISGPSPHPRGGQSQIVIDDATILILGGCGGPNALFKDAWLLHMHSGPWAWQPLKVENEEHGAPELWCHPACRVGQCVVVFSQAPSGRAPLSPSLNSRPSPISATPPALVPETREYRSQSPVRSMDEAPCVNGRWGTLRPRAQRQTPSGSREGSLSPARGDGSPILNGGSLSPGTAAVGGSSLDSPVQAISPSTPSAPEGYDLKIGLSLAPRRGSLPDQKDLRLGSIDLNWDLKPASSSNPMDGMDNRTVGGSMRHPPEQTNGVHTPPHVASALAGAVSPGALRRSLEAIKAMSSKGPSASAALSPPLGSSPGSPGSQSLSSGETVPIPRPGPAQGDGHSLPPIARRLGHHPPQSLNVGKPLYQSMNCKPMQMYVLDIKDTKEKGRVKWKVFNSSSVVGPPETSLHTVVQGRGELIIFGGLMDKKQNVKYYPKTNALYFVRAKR
UniProt Q7Z4V5, sequence (Q7Z4V5 whole entry, looked up): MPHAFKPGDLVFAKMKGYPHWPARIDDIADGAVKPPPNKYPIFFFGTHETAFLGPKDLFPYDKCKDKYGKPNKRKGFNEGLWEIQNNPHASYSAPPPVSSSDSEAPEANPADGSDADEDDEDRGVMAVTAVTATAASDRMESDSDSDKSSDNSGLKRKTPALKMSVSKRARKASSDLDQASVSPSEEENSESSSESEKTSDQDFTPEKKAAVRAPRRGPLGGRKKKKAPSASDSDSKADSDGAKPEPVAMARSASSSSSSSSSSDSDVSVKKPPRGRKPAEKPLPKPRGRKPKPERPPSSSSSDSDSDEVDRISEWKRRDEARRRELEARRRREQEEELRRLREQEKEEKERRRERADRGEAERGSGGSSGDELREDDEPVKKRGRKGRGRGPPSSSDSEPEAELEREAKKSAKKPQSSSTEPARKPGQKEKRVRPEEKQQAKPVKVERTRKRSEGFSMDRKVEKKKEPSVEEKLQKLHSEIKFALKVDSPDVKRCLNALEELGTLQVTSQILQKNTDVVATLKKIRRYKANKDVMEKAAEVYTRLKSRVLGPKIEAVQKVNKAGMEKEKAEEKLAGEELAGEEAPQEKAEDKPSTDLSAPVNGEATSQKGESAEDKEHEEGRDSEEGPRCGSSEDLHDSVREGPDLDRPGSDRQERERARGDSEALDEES
UniProt P52597, sequence (P52597 whole entry, looked up): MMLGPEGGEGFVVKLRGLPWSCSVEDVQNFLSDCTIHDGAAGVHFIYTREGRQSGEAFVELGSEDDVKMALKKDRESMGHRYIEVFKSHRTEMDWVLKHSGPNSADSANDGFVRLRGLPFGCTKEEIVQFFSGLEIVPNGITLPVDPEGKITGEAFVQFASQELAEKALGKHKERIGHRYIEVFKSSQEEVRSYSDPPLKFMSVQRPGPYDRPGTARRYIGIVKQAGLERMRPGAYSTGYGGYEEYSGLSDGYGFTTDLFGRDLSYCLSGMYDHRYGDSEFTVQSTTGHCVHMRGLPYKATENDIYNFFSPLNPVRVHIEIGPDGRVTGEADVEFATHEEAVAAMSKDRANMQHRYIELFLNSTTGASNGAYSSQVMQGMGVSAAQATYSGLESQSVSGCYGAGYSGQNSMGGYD
UniProt P50213, sequence (P50213 whole entry, looked up): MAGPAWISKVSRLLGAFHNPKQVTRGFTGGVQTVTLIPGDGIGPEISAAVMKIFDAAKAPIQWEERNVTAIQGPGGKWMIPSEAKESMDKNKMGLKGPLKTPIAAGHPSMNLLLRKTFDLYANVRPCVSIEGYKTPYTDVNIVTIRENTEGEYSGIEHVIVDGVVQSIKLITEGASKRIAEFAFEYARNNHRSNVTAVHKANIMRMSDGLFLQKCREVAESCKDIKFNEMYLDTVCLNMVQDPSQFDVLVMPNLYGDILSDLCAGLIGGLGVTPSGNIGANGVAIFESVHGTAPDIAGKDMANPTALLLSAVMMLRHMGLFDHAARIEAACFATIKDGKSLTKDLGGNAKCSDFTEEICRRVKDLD
UniProt O15347, sequence (O15347 whole entry, looked up): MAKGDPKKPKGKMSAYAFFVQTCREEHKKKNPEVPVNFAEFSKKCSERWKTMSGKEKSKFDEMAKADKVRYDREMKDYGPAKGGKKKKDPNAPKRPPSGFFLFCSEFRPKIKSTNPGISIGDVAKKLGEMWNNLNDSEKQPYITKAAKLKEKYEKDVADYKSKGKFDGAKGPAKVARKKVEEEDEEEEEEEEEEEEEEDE
UniProt P0CL80, sequence (P0CL80 whole entry, looked up): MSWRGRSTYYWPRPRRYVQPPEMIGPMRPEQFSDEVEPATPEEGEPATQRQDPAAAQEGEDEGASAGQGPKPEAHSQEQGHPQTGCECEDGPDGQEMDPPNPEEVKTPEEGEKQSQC
UniProt Q03014, sequence (Q03014 whole entry, looked up): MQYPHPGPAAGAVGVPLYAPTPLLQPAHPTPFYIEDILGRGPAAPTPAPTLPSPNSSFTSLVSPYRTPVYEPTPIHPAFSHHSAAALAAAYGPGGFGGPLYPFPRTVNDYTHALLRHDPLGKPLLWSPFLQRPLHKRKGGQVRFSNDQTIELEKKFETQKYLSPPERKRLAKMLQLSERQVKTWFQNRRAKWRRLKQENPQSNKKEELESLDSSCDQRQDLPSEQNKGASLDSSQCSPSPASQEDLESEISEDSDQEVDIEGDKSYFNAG
UniProt P02008, sequence (P02008 whole entry, looked up): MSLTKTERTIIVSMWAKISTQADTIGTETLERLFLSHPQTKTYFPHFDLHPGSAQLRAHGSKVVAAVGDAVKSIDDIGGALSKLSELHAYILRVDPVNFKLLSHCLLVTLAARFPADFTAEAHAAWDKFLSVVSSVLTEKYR
UniProt P29084, sequence (P29084 whole entry, looked up): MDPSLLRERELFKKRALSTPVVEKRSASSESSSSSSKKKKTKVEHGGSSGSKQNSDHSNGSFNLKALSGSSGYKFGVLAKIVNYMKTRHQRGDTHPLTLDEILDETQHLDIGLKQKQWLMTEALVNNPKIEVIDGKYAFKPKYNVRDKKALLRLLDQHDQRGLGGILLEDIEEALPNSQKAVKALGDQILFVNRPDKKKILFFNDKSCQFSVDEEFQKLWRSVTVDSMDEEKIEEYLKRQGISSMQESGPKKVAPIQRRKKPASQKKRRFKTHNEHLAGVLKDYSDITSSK
UniProt P63218, sequence (P63218 whole entry, looked up): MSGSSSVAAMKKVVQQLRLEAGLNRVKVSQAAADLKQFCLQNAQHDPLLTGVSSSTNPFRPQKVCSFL
UniProt P0C0S5, sequence (P0C0S5 whole entry, looked up): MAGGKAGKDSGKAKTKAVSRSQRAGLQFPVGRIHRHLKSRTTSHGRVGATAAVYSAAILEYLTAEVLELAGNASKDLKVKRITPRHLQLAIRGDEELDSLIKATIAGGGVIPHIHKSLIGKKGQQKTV

log2 fold change, inactive:
HMGB3 (UniProt O15347) 0.011
HNRNPUL1 (UniProt Q9BUJ2) -0.012
FANCD2 isoform 1 (UniProt Q9BXW9) 0.012
HOOK3 (UniProt Q86VS8) -0.008
HECTD1 (UniProt Q9ULT8) -0.003
HDGFL2 (UniProt Q7Z4V5) -0.006
GTF2E1 (UniProt P29083) -0.002
IFI30 (UniProt P13284) 0.012
GSK3B isoform 2 (UniProt P49841) 0.027
GIGYF2 (UniProt Q6Y7W6) -0.03
GPAT4 (UniProt Q86UL3) -0.021
HTATIP2 isoform 3 (UniProt Q9BUP3) -0.02
H2AZ1 (UniProt P0C0S5) -0.014
IFRD2 isoform 2 (UniProt Q12894) 0.084
GEMIN5 (UniProt Q8TEQ6) 0.023
HIC2 (UniProt Q96JB3) 0.028
GTF2B (UniProt Q00403) -0.035
IDH3A (UniProt P50213) 0.023
HNRNPF (UniProt P52597) -0.034
GAGE12F (UniProt P0CL80) -0.035
GDE1 (UniProt Q9NZC3) 0.019
GLB1 (UniProt P16278) -0.006
FASTKD1 (UniProt Q53R41) -0.051
GALNT4 (UniProt Q8N4A0) 0.026
HHEX (UniProt Q03014) 0.044
HPCAL1 (UniProt P37235) 0
GNG5 (UniProt P63218) 0.089
GLYR1 (UniProt Q49A26) 0.05
HLTF (UniProt Q14527) 0.039
GTF2E2 (UniProt P29084) -0.001
HADHB (UniProt P55084) -0.184
HBZ (UniProt P02008) 0.042
FBXO42 (UniProt Q6P3S6) 0.025
GALNT11 (UniProt Q8NCW6) -0.009
GNB2 (UniProt P62879) 0.051
